ABHD5-PLIN5 inh: inhibitors of human ABHD5-perilipin-5 interaction; Q00G26+Q8WTS1; Split G. princeps luciferase complementation, luminescence, 4 h; inhibition, % at 4 µM; 0.78% of 360,000 active; AID 602281;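 active = inhibition above the mean inhibition across every tested compound plus 3 SD, cut at about 22% in these data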;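 also: 0% = DMSO only wells and the 100% control is not disclosed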
ALR inh: inhibitors of human sulfhydryl oxidase ALR; 3.8% of 290,000 active; purified ALR, DTT oxidation, H2O2 HRP-luminol luminescence; P55789; inhibition, % (concentration not given with the values);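 active = mean replicate inhibition above about 79%, with every replicate also reaching it, limit read from the data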
Target sequence (P55789 whole entry, looked up): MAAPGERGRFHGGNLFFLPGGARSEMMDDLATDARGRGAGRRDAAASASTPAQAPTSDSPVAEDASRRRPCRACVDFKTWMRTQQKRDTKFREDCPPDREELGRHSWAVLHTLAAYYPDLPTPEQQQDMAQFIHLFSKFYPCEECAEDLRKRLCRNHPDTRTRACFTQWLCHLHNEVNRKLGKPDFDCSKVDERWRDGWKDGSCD
PRMT1 inh: blocks human protein arginine methyltransferase 1; Q99873; recombinant PRMT1, activity-based probe fluorescence polarization; inhibition, % at 2.79 µM; 1.3% of 370,000 active; AID 652257;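 active = inhibition above about 21% made by adding two undisclosed values, limit read from the data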
LANA-H2A inh: blocks KSHV LANA binding to histone H2A/H2B | Q9QR71 | cell-free LANA-H2A/H2B peptide, fluorescence polarization | inhibition, % (no concentration beside the values) | 0.6% of 320,000 active | AID 2629; in the data active = inhibition mostly above about 10%, no sharp cut-off; inactive = mostly below about 6.7%
rCAG binder: molecules binding r(CAG) RNA repeats. r(CAG) RNA repeat, TO-PRO-1 dye displacement fluorescence. inhibition, % at 3 µM. 1.3% of 370,000 active;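 active = inhibition above the plate cutoff, the mean of all test compounds on that plate plus 3 SD, cut at about 35% in these data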;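 also: 0% = DMSO alone and 100% = 100 µM mitoxantrone as full dye displacement; higher means more dye released from RNA so lower well fluorescence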
Rtt109 Vps75: blocks Candida albicans Rtt109/Vps75 acetyltransferase activity; purified Rtt109/Vps75, ThioGlo CoA-SH fluorescence, 4 h; Q5AAJ8; inhibition, % at 34.9 µM; 0.16% of 330,000 active;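 active = inhibition of at least 50% in every replicate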
Numbers without * were called inactive; ? = inconclusive; nt = not tested or not shown. Hits are enriched below; roughly 5.9% of the tested compounds scored in any of these assays.

SMILES | ABHD5-PLIN5 inh | ALR inh | PRMT1 inh | LANA-H2A inh | rCAG binder | Rtt109 Vps75
CCN(CC)CCNC(=O)CS(=O)Cc1nc(-c2ccc(C)cc2)oc1C (stereo not given) | 6 | 99* | 0 | -1 | -2 | 5
Cc1ccc(N2CCN(/N=C\c3cccnc3)CC2)cc1 | nt | nt | 2 | nt | 0 | nt
O=C(CS(=O)c1ccc(C(F)(F)F)cc1[N+](=O)[O-])Oc1ccccc1 (stereo not given) | 9 | 99* | 3 | 2 | -5 | 7
COc1cc(CCN=Cc2cccc(OC)c2O)c([N+](=O)[O-])cc1OC | nt | nt | 0 | nt | 3 | nt
COc1cc(SC)ccc1C(=O)Nc1c(C)cccc1C | 1 | nt | 0 | 0 | -6 | -5
CCOc1cccc2cc(-c3csc(NC(=O)CCC(=O)NCCN4CCCCC4C)n3)c(=O)oc12 (stereo not given) | 2 | 99* | 0 | 7 | 5 | -12
CC(CN1CCN(CC(C)C(=O)c2ccccc2)CC1)C(=O)c1ccccc1 (stereo not given) | -9 | nt | 0 | nt | -2 | 0
Cc1[nH]nc(SCC(=O)NCCc2ccccc2)c1[N+](=O)[O-] | 4 | 1 | -5 | 12* | 4 | -5
O=C(/C=C/c1ccco1)NC(=S)Nc1ccc(C(=O)O)cc1 | 4 | nt | 24* | -1 | 19 | -3
Cc1ccc2[nH]c3c(c2c1)CCC3=O | 1 | -5 | -1 | 6 | 2 | 5
COC(=O)[C@]12C[C@H](CC(=O)NCCCCc3ccccc3)C(=O)N(Cc3ccco3)C1=C[C@H](C(C)C)O[C@@H]2C1CC1 | nt | nt | 1 | nt | 1 | nt
CCOc1cc(/C=N/NC(=O)C(=O)N2CCCC2)ccc1O | 2 | 99* | -4 | 3 | -3 | 0
O=C(NCCc1ccccc1Cl)[C@@H]1CCCN1C(=O)[C@@H](NS(=O)(=O)c1ccc(F)cc1F)C1CCCCC1 | nt | nt | 0 | nt | 2 | nt
O=C(NCCCN1CCOCC1)c1cc(-c2ccc(Br)cc2)on1 | 10 | nt | 4 | 1 | 3 | 2
O=C(CSc1nc2[nH]ncc2c(=O)[nH]1)c1ccc(Cl)cc1 | nt | 1 | -1 | -7 | -1 | nt
Cc1ccc(C(=O)Nc2cccc(C(O)c3ccccc3)c2)cc1 (stereo not given) | -5 | -1 | -1 | 3 | -4 | -6
CCOc1ccc(Cc2nnc(SCC(=O)Nc3ccccc3)n(N)c2=O)cc1 | -12 | -2 | 3 | 1 | 1 | 0
O=C(O)CC/C(=N\Nc1ccc([N+](=O)[O-])cc1)c1ccccc1 | 6 | 98* | 4 | 0 | 21 | -3
O=S(=O)(O)c1cc(O)c2ccc(Nc3ccccc3)cc2c1 | 5 | nt | 28* | nt | 65* | 2
CN(C)CCCn1c(SCC(=O)N2c3ccccc3Sc3ccccc32)nc2ccccc2c1=O | 18 | 97* | 6 | 1 | 7 | ?
O=C(CCC(=O)N1CCCC(Nc2ccccc2)C1)c1ccc(F)cc1 (stereo not given) | -16 | 99* | -9 | -6 | -2 | -1
CCCC(=O)OC12CCCN(C1)/C(=C/c1ccc(OC)cc1)C2 (stereo not given) | nt | nt | -2 | nt | 0 | nt
CC(=O)NCCCc1c[nH]c2ccc(Cl)cc12 | 7 | 98* | -2 | 3 | 0 | 0
COc1cc(/C=C/C(=O)OCC(=O)NCCC2=CCCCC2)ccc1O | -5 | 99* | -2 | 3 | -2 | 10
Cc1ccccc1Nc1nnc(SCc2cc([N+](=O)[O-])cc3c2OCOC3)s1 | -1 | -1 | nt | 24* | nt | 2
C#CCOCCOCCOCCNc1nc(N2CCN(C(=O)CCCCCCCCCCNC(=O)[C@H]([C@@H](C)CC)n3cc(CCCCN=C(N)N)nn3)CC2)nc(N2CCN(C(=O)CCCCCCCCCCNC(=O)[C@@H]([C@H](C)O)n3cc(C)nn3)CC2)n1 | 56* | -2 | nt | 0 | nt | ?
CCCCN1C(=O)C(CC(=O)NC2CCCCC2)CC(C(=O)N(C(C)C)C(C)C)=C1C (stereo not given) | 5 | nt | -1 | nt | -2 | nt
C#CCOCCOCCOCCNc1nc(N2CCN(C(=O)CCCCCCCCCCNC(=O)Cn3cc(C[C@@H](C)O)nn3)CC2)nc(N2CCN(C(=O)CCCCCCCCCCNC(=O)[C@@H]([C@H](C)CC)n3cc(CCCCCN)nn3)CC2)n1 | 55* | -13 | nt | 0 | nt | -1
O=C(Nc1ccc(O)cc1)c1ccc2c(c1)C(=O)N(Cc1ccccc1)C2=O | 7 | 31 | -1 | -2 | 9 | -1
O=C(CSc1nc(-c2ccccc2)c(-c2ccccc2)[nH]1)NCCN1C(=O)CSC1=O | -6 | 99* | 2 | -3 | 3 | 14

Assay outcomes (PubChem)
